Bioassay records as filed in PubChem BioAssay.
NPC1 promoter act – activates the NPC1 promoter. Huh7 NPC1 promoter luciferase reporter, 24 h. Potency, µM (highest dose often 9.22 µM), inactives show at the highest dose activation, most hits filed as activators. 320,000 compounds, 2.4% hits. AID 485313; also: % of control where 0% means no effect; nearly all actives have a fitted effect of over 60% in size
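Luciferase expression driven by the NPC1 promoter was measured in stably transfected Huh7 cells after a 24 h compound incubation, using a luciferase reagent and a luminescence read.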
ELG1 genotoxic – induces genotoxicity in HEK293T cells with luciferase-tagged ELG1 | 330,000 compounds, 1.3% hits | Potency, µM (titrated, usually from 46 µM), for inactives: at the highest dose activity change, positive = activation, actives largely listed as activators | HEK293T ELG1-luciferase reporter, luminescence, 16 h | AID 504466; also: % of control where 0% means no effect; nearly all actives have a fitted effect of over 60% in size
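16 hr compound incubation (37 °C, 5% CO2) of HEK293T cells carrying luciferase-tagged ELG1; luciferase then measured by ONE-Glo luminescence after 30 min at RT.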
FLuc counter – inhibits or activates purified firefly luciferase, miR-21 counter-screen | P08659 | purified FLuc, Km substrates, luminescence inhibition | Potency, µM (series often up to 57.5 µM), for the others: at the highest dose activity change, negative = inhibition, usual class: inhibitors | 360,000 compounds, 6.9% hits;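 also: plate controls were vehicle for no effect and reference inhibitor for full effect; nearly all actives have a fitted effect of over 55% in size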
Target sequence (P08659 whole entry, looked up): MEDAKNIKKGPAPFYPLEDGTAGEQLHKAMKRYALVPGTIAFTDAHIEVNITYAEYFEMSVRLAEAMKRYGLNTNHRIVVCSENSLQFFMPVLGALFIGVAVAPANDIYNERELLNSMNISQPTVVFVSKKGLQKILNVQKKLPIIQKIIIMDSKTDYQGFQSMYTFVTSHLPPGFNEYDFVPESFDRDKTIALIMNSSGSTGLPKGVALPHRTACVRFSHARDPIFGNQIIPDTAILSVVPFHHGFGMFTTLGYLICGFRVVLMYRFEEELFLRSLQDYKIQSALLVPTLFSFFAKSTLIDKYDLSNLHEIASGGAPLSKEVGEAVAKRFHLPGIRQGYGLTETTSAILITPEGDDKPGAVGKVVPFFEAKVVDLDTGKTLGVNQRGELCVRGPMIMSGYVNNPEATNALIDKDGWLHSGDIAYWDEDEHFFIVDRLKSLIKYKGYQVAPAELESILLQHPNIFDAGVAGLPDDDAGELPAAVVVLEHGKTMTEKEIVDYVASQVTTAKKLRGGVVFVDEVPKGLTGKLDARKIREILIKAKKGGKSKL
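Biochemical qHTS of compounds, final roughly 60 µM downward over six points, against 10 nM purified firefly luciferase using Km concentrations of substrates (10 uM D-luciferin, 10 uM ATP) in Tris acetate pH 7.5 buffer; luminescence output.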
Rab9 promoter act – activates the Rab9 promoter; Huh7 Rab9 promoter-luciferase reporter, luminescence, 24 h; Potency, µM (titrated, usually from 9.22 µM), for the others: at the top dose activation, negative = inhibition, hits mostly activators; 320,000 compounds, 2.8% hits; also: % of control where 0% means no effect; nearly all actives have a fitted effect of over 60% in size
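Huh7 cells stably carrying Rab9 promoter–luciferase reporter, plated 1500 cells/well, compound added after 2 h and incubated 24 h at 37 °C; luciferase luminescence then read after 10 min with detection reagent.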
SMN2 splice enh – enhancers of SMN2 splice variant expression; HEK293 SMN2-luciferase splicing reporter, luminescence, 30-36 h; Potency, µM (titrated, usually from 46.1 µM), for the others: top-dose activity change, positive = activation, most hits filed as activators; 210,000 compounds, 2.8% hits; AID 1458; also: % of control where 0% means no effect; nearly all actives have a fitted effect of over 55% in size
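qHTS luciferase splicing reporter: luminescence rises when SMN2 exon 7 is included in transfected HEK293 cells. Compound exposure lasted 30-36 h at 37C, with 4.5 mM final sodium butyrate as control, followed by a ONE-Glo read.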
ELG1 DNA repair – inhibitors of ELG1-dependent DNA repair in HEK293T cells; HEK293T ELG1-luciferase reporter, luminescence, 16 h; DNA damage induced by 5-fluorouridine; Potency, µM (doses to about 46.1 µM), without a hit: top-dose activity change, negative = inhibition, most hits filed as inhibitors; 330,000 compounds, 2.3% hits; AID 504467; also: % is scaled to controls: 0 for no effect and ±100 for the full control effect; nearly all actives have a fitted effect of over 55% in size
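In this reporter screen, reduction of luminescence relative to DMSO vehicle indicated activity. Compounds and 5-fluorouridine were added together to 2,000 cells per well, incubated for 16 hr at 37 °C, then developed with ONE-Glo.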
The depositor's hits bear a star; ? = inconclusive; / = not tested or not shown; [ ] = another dose, or the depositor's remark. Shown are actives, neighbours in structure and some others; about 9.2% of the full set was active somewhere. Calls follow the shape of the dose curve; as a rule, active = well fitted curve in the direction sought with a large enough effect; inconclusive = small, poorly fitted or top-dose-only effect, or another doubt; inactive = no such curve, though single readings can be large; an effect the other way counts as inactive or inconclusive. Potency is read from the fitted curve at half-maximal effect.

SMILES	NPC1 promoter act	ELG1 genotoxic	FLuc counter	Rab9 promoter act	SMN2 splice enh	ELG1 DNA repair
Cc1cc(C)c(S(=O)(=O)N2CCCCC2CCNC(=O)C(=O)NCCN2CCOCC2)c(C)c1 (stereo not drawn)	2%	-2%	4%	3%	/	0%
COc1ccc(OC)c(Cc2nnc(CCC(=O)N3CCCCC3c3nccs3)o2)c1 (stereo not drawn)	?	?	24µM*	3.5µM*	/	?
O=C(c1nn2c(C(F)(F)F)cc(-c3cccs3)nc2c1Br)N1CCCc2ccccc21	-16%	5%	-18%	-5%	-45%	?
Cc1cc(/C=C2/C(=O)NN(c3ccccc3)C2=O)c(C)n1-c1ccc(O)cc1	?	?	0.15µM*	2.5µM*	-77%	?
COc1ccc(NC(=O)N(C)C[C@H]2Oc3c(NC(=O)Cc4ccccc4)cccc3C(=O)N([C@H](C)CO)C[C@@H]2C)cc1	/	5%	/	/	/	-1%
CC1CN(C(=O)c2ccccc2)c2ccccc2NC1=O (stereo not drawn)	-1%	-1%	5%	-4%	0%	-7%
CCOC(=O)c1c(C)[nH]c(C(=O)OCC(=O)c2ccccc2)c1C	0.5µM*	0.92µM*	0.85µM*	0.45µM*	/	?
Cc1ccc(OCCSc2nc3ccccc3n2CCC(=O)O)cc1	-2%	-6%	?	2%	/	-1%
O=C1NC(c2ccncc2)Nc2ccccc21 (stereo not drawn)	0%	1%	-1%	-1%	/	5%
CC(C)NC(=O)COC(=O)CNC(=O)c1cc(Cl)cc([N+](=O)[O-])c1	0%	-1%	0%	0%	1%	?
O=[N+]([O-])c1ccc(Nc2nc3ccccc3s2)cc1	/	/	/	/	-7%[9.22 µM]	/
Cc1ccc(CSc2nccc(-c3c(C)nc4ccccn34)n2)cc1	-2%	-17%	0%	-14%	/	15µM*
Cn1c(CSCc2ccccc2)n[nH]c1=S	-4%	0%	0%	2%	2%	0%
CCc1ccccc1NC(=O)Cn1c(=O)n(Cc2ccco2)c(=O)c2sc3ccccc3c21	/	/	-1%	/	-7%	/
O=C(Nc1nc2ccccc2[nH]1)c1cccc(Br)c1	?	2.1µM*	2.4µM*	3.5µM*	/	?
O=C(Nc1ccccc1)N1CCc2ccccc2C1	?	15%	21µM*	4µM*	14µM*	?
COC(=O)c1cccc(COC(=O)c2ccc(N(C)C)cc2)c1	25%	3%	?	?	?	?
CCOC(=O)C(C(C)=O)c1c(Br)c(O)c(O)c2c(C(=O)c3ccc(C)cc3)coc12 (stereo not drawn)	-25%	7%	19µM*	-14%	-4%	4.6µM*
Cc1cccc(-c2nc3cc(NC(=O)C4CCCO4)ccc3o2)c1 (stereo not drawn)	0.32µM*	1.2µM*	0.85µM*	0.28µM*	1µM*	?
COc1cc(/C=N/n2c(-c3ccc4c(c3)NC(=O)CO4)csc2=Nc2cccc(C)c2)ccc1O	-2%	-12%	?	-3%	-12%	15µM*
COc1cccc(NC(=O)c2c(F)cccc2F)c1	27%	10µM*	?	?	/	?
Cc1cccc(-c2nnc(SCCC(=O)N3CCOCC3)o2)c1	6%	5%	?	-2%	-2%	?
COCCN1Cc2cccc(C(=O)Nc3cccc(-c4nc5ccccc5[nH]4)c3)c2C1=O	7%	-3%	?	0%	/	4.1µM*
Cc1onc(-c2ccccc2)c1C(=O)OCC(=O)Nc1ccc(Cl)cc1	3%	-7%	/	-9%	/	?
Fc1ccc(-c2csc(Nc3ccccn3)n2)c(F)c1	1.6µM*	?	0.6µM*	2.8µM*	/	?
SMILES	NPC1 promoter act	ELG1 genotoxic	FLuc counter	Rab9 promoter act	SMN2 splice enh	ELG1 DNA repair
CCc1ccc(/C=C2/SC(=S)N(CCC(=O)Nc3cccnc3)C2=O)cc1	-1%	17%	0.85µM*	-9%	/	-4%
COc1cc2c(cc1NC(=O)c1ccccc1C)n(C)c(=O)n2C	/	/	-1%	/	-2%	/
O=C(CCS(=O)(=O)c1ccc(Cl)cc1)Nc1nc(-c2ccncc2)cs1	-2%	-2%	4%	0%	/	7.3µM*
Cc1nn(-c2ccccc2)c2c1C(c1ccco1)C(C#N)=C(N)O2 (stereo not drawn)	0%	1%	13µM*	7%	1%	?
O=C(Nc1cccnc1)c1cc(-c2ccc(Br)cc2)on1	-1%	5.8µM*	2.1µM*	0%	11%	?
Clc1ccc(Oc2cnc3ccccc3n2)cc1	20%	-6%	?	8%	0%	?
COc1cc(/C=C(\C#N)C(=O)c2c[nH]c3ccccc23)cc(OC)c1O	0%	4%	15µM*	-4%	-46%	-5%
O=C(Nc1ccc(O)c(-c2nc3ccccc3s2)c1)c1cccs1	8%	3%	?	-1%	15%	?
CNC(=O)c1ccc(NC(=O)c2nsc3ccccc23)cc1	/	/	1.5µM*	/	2µM*	/
COc1cccc(CNC(=O)CN2C(=O)c3ccccc3S2(=O)=O)c1	9%	-2%	-1%	0%	/	16%
Cc1ccc(-c2cc(C(=O)N3CCCC(C(F)(F)F)C3)c3ccccc3n2)o1 (stereo not drawn)	3%	-2%	12µM*	9%	/	11%
O=C(N/N=C/C(Br)=C\c1ccccc1)c1cccs1	2.2µM*	?	2.1µM*	1.6µM*	/	?
COc1ccc(CNC(=S)Nc2cccc(OC)c2)cc1	0%	-3%	3%	0%	/	-23%
O=C(N/N=C/c1cccs1)c1cccc2cc[nH]c12	?	-8%	24µM*	?	-18%	-4%
O=C(Nc1ccc(O)c(C(=O)O)c1)c1cccc(NC(=O)c2ccco2)c1	-1%	-1%	11µM*	-5%	/	3%
O=C(Cn1nc(C(=O)O)c2ccccc2c1=O)Nc1cc(S(=O)(=O)N2CCOCC2)ccc1Cl	/	2%	/	/	/	2%
O=C(COC(=O)C12CC3CC(CC(C3)C1)C2)NCCCc1ccccc1	-6%	1%	3%	-1%	?	2%
COc1ccccc1-c1noc(-c2ccccc2C(=O)NCC2CCCO2)n1 (stereo not drawn)	1%	-3%	15µM*	1%	/	-1%
O=C1C(c2ccccc2)=[N+]([O-])c2ccccc21	13%	?	12µM*	22%	/	?
